# High-throughput results from PubChem.
# ROMK primary: ROMK potassium channel modulators, primary screen, cell-based, thallium flux, MLSMR library | Tet-inducible ROMK, thallium flux fluorescence; actives lie on both sides | B-score at 10 µM | ATP-sensitive inward rectifier potassium channel 1 (Homo sapiens), P48048 | 2% of 130,000 active;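 active = signal ratio slope over the read window, or its plate-corrected B-score, at least 3 SD from the plate mean, either direction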;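 note: B-score of the F/F0 ratio slope over 7 to 12 s after thallium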
# Target sequence (P48048 whole entry, looked up): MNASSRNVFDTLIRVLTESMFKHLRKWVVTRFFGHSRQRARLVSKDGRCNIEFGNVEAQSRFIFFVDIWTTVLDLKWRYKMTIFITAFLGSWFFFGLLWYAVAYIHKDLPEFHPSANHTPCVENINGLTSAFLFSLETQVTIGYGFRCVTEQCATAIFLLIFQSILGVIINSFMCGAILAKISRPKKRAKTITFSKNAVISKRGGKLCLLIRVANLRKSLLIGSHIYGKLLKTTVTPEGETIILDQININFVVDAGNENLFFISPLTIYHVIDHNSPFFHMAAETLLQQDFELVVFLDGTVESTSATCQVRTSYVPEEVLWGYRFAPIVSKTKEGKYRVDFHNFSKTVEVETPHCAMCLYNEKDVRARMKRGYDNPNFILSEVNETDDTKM
# Cl transport mod: KCC2 cotransporter modulators, thallium flux, primary screen, cell-based, HEK293 KCC2, FluoZin-2 fluorescence, MLSMR | Solute carrier family 12 member 5 (Homo sapiens), Q9H2X9 | KCC2 cells, thallium flux FluoZin-2 fluorescence | B-score of Tl+ flux slope (higher = more flux/activation; lower = inhibition) at 10 µM | 2.2% of 190,000 active | AID 1456, 2008;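 active = thallium flux slope and its plate-corrected score both differing from the plate sample mean at a set confidence after two filtering rounds, in either direction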;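 note: slope of fluorescence scaled to starting intensity during 10 to 20 s after thallium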
# INS promoter inh: inhibitors of insulin promoter-driven GFP, primary screen, imaging, TRM-6 cells (human fetal islet line), eGFP reporter, cell count; reporter expression induced with tamoxifen; 0.9% of 130,000 active; inhibition, % at 2 µM;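 active = inhibition above the mean plus 3 SD, with well images judged a real hit on visual review, cut at about 60% in these data, passing the limit was not always enough; inconclusive = inhibition over the cutoff but images rejected on review; inactive = inhibition not above the cutoff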
# WT yeast gro inh: growth inhibition of WT strain, primary screen, mitochondrial fusion inhibitor project, WT and mutant strains, chemical genetic; inhibition, % at 10 µM; AID 1362, 2008; 2.1% of 190,000 active; mitochondrial fusion phenotypic screen; in the data active = inhibition above about 58%; tested in S. cerevisiae
# Lmaj promast: Leishmania major promastigote growth inhibition, primary screen | Leishmania major promastigotes, resazurin fluorescence viability | inhibition, % at 10 µM | 9% of 200,000 active | AID 1063, 2008; in the data active = inhibition above about 50%;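 note: promastigotes grown with compound for 44 hours at 28 °C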
# Ins promoter up: insulin promoter activators in MIN6 cells, imaging, high-content screening, mouse beta cells | MIN6 insulin promoter-GFP reporter; hits give high values | z-score at 5 µM | 0.3% of 190,000 active | AID 1625, 2009;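 active = z-score above 3 at 5 µM with at least 500 cells counted in the well; inconclusive = wells under 500 cells, flagged as cytotoxic or low count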
# The depositor's hits bear a star; ? = inconclusive; . = not tested or not shown. Sampled rows, rich in hits. Any-hit rate of the full collection: about 12%.
SMILES,ROMK primary,Cl transport mod,INS promoter inh,WT yeast gro inh,Lmaj promast,Ins promoter up
Cc1nc(SCc2ccc(Cl)c(Cl)c2)ncc1C(=O)O,-2.7,.,38,12,-8,-0.69
O=C(CCNC(=O)c1ccccc1Cl)Nc1nc2ccccc2s1,.,-0.8,-21,-1,3,-0.22
CCN1CCN(C(=O)c2ccc3c(c2)c(C)c(C)n3Cc2ccccc2)CC1,-1.9,-0.55,.,-11,9,-1.2
CCOc1ccc(C(=O)Nc2cc(S(=O)(=O)Nc3ccccc3Cl)ccc2N2CCOCC2)cc1,-0.94,-1.2,-16,8,97*,-0.16
COc1cccc(C2c3c(C)nn(-c4ccc([N+](=O)[O-])cc4)c3N=C3C(=O)Nc4ccccc4N32)c1 (centres undefined),0.77,0.045,.,9,65*,-1.2
O=C(Nc1cccnc1)c1cccc(NC(=O)c2ccco2)c1,0.3,0.18,19,13,80*,0.1
O=C(NCCN1CCOCC1)c1ccc(=O)oc1,1.2,-0.2,.,62*,0,0.43
Cc1cc(C)c(OCCNC(=O)c2ccccc2Sc2ccccc2C#N)c(C)c1,.,-0.86,-43,24,100*,-0.06
COc1cc(OC)c(OC)cc1/C=N/NC(=S)NCC1CCCO1 (centres undefined),-0.46,-1.1,-30,-1,-2,.
Cc1ccc(C)c(OCCn2c(=O)c3c(ncn3C3CCCC3)n(Cc3ccccc3)c2=O)c1,0.64,0.64,46,57,96*,-0.12
O=C(O)CSc1cc(C(F)(F)F)nc(-c2ccccn2)n1,.,1.3,-20,9,-4,0.02
COc1ccc(C(=O)Nc2ccccc2C(=O)O)cc1Cl,0.063,-2.1,-3,25,67*,-0.05
CC(Cc1ccccc1)NC(=O)/C=C/c1ccc([N+](=O)[O-])cc1 (centres undefined),-0.76,-3.1,15,1,6,0.3
CCN(CC)c1ccc(/C=N/NC(=O)c2cccc(S(=O)(=O)Nc3ccccc3OC)c2)cc1,0.087,-1.7,-12,9,19,-0.29
Cc1ccc(/C=N/NC(=O)CNC(=O)c2ccc(S(=O)(=O)N(C)C)cc2)cc1,0.26,-0.99,-28,-9,48,-0.29
Cc1ccc(NCC(=O)N/N=C/c2cc(O)ccc2[N+](=O)[O-])cc1,.,0.4,.,-3,-10,-0.18
COc1ccc(C(=O)CN2C(=O)NC3(CCCCC3)C2=O)cc1OC,0.51,3,.,7,-5,0.05
CC(=O)c1ccc(-n2nnnc2SCC(=O)Nc2cccc(NC(=O)c3ccco3)c2)cc1,.,-0.075,-8,73*,1,-0.03
Cc1cccc(C(C)(C)C)c1OCCn1ccnc1,.,.,89*,9,99*,.
CSc1ccc(/C=C(/NC(=O)c2ccccc2)C(=O)N2CCN(C)CC2)cc1,1.2,-0.0032,11,-14,1,-0.17
Cc1ccc(C)c(Oc2cc(NC(=O)CCCn3nc(C)c([N+](=O)[O-])c3C)cc([N+](=O)[O-])c2)c1,-0.043,-0.2,-144,17,7,-1.3
CCOc1ccc(N(CC(=O)NCC2CCCO2)S(=O)(=O)c2ccc(Cl)cc2)cc1 (centres undefined),-1,-0.072,-48,17,70*,0
COC(=O)CN1C(=O)N/C(=C/c2ccc(OC)cc2)C1=O,-0.045,0.71,.,-3,-2,-0.24
O=C(c1c[nH]c(C(=O)C(Cl)(Cl)Cl)c1)c1ccc(F)cc1Cl,0.69,1.1,.,-5,71*,1.7
c1ccc(Nc2nc(-c3ccccn3)cs2)cc1,-0.16,-0.055,3,46,101*,-0.78
Cc1sc(NC(=O)Cc2ccc3c(c2)OCO3)nc1-c1ccc2c(c1)CCN2C(=O)c1ccccc1F,-0.39,0.93,-5,26,99*,-0.91
CCN(CC)C(=O)C1CCN(Cc2cccc(OCc3ccccc3)c2)CC1,-3.1*,-0.28,.,39,100*,-4.2
COc1ccc(CNC(=O)c2noc(C(C)C)c2[N+](=O)[O-])cc1,2.4,-2.4,-50,-3,54*,.
Cc1cc(Br)cc2cn[nH]c12,1.2,.,-20,-9,-4,-0.42
